Measurements as given in PubChem BioAssay AID493035 (The Scripps Research Institute Molecular Screening Center, 2011).
Screen size: about 2,000 compounds; about 45 (2%) were called active. Many of the other results were omitted from the sample, so actives are more common in it than they were. A number with no mark means an inactive call.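 The calls were made as follows: active = inhibition above the mean of all tested compounds plus 3 SD (cut at about 49% in these data); inactive = the rest.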

target: Perilipin-5 (Homo sapiens) + 1-acylglycerol-3-phosphate O-acyltransferase ABHD5 (Homo sapiens) (UniProt Q00G26+Q8WTS1); experiment: ABHD5-PLIN5 interaction inhibitors, pilot screen, cell lysate, split luciferase complementation, luminescence, NIH validation set (AID 493035);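 also: 0% = DMSO only wells while the 100% control is not stated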; conditions: split G. princeps luciferase complementation, lysates, 4 h; at 7.9 µM, hits give high values
Sequence (Q00G26 whole entry, looked up): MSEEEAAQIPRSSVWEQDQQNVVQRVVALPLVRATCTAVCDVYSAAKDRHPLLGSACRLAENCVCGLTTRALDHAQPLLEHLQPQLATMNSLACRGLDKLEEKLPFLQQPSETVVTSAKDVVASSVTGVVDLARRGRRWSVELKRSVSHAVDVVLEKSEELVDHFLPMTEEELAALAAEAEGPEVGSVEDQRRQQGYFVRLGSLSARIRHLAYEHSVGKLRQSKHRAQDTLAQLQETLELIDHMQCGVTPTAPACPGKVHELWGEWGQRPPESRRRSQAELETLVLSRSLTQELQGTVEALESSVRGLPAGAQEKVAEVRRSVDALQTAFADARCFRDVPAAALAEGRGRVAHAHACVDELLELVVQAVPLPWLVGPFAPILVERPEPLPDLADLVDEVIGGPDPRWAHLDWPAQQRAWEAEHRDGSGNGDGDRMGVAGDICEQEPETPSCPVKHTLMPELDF
Sequence (Q8WTS1 whole entry, looked up): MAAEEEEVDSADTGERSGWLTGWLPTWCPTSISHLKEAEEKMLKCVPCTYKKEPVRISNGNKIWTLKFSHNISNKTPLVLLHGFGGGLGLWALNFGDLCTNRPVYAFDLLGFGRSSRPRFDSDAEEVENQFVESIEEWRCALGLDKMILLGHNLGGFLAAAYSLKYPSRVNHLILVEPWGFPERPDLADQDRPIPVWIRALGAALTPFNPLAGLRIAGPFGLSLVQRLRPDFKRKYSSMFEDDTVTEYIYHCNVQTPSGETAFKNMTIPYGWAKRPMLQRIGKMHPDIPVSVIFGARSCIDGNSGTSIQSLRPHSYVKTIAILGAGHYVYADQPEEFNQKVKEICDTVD

| Compound | inhibition |
| --- | --- |
| Cn1c(=O)c(C(=O)NCCO)c(O)c2ccccc21 | -4.23% |
| CC1=CC(C)(C)N2C(=O)C3(NCCc4c3[nH]c3ccccc43)c3cc(C)cc1c32 (stereo not drawn) | -1.07% |
| O=C(c1ccccc1F)c1cc2c(cc1[N+](=O)[O-])OCCO2 | 2.64% |
| O=C(CCCN1C(=O)/C(=C\c2cccc(Br)c2)SC1=S)Nc1cccnc1 | 28.1% |
| Cc1ccc(-c2nnc(-c3ccc4c(c3)OCO4)o2)cc1 | -9.18% |
| O=C(/C=C/c1ccccc1)/C=C/c1ccccc1 | 92.3% (active) |
| COc1cc(/C=C(\C#N)C(=O)N2CCc3ccccc32)ccc1O | 50.3% (active) |
| CC(C)OC(=O)CC1C(=O)NCCN1C(=S)NC(=O)c1cccs1 (stereo not drawn) | -6.51% |
| CC1(C)CC(NC(=O)C23CCC(C)(C(=O)C2=O)C3(C)C)CC(C)(C)N1 (stereo not drawn) | -7.41% |
| NC(=O)c1c(-c2ccccc2)oc2ccc(O)cc12 | -5.91% |
| O=C(c1ccc(Cl)cc1)C1CCCN(C(=O)/C=C/c2ccccn2)C1 (stereo not drawn) | 8.56% |
| COC(=O)c1cc(-c2ccc(C)o2)nc2ccccc12 | 72.8% (active) |
| O=c1c(-c2ccc3c(c2)OCCO3)coc2cc(OC3OC(CO)C(O)C(O)C3O)ccc12 (stereo not drawn) | -6.25% |
| O=C1CCCCCN1Cc1ccccc1 | 9.82% |
| COc1ccc(/C=C2\CC/C(=C\c3ccc(OC)c(OC)c3)C2=O)cc1OC | 72.8% (active) |
| COc1ccc(C2=CC(=O)C=CC2=O)cc1 | 69.1% (active) |
| O=c1nc2sc3ccccc3n2c(=O)n1-c1ccc(Cl)cc1 | 5.72% |
| CC(=O)OC(CC(=O)O)C[N+](C)(C)C (stereo not drawn) | -14.8% |
| O=C(COc1ccc2c(-c3ccccc3)cc(=O)oc2c1)NCc1cccs1 | 9.91% |
| Cn1c(=O)[nH]c(=O)c2c1nc(NCc1ccco1)n2CCCc1ccccc1 | -10% |
| CCS(=O)(=O)Nc1cc(OC)c(OC)cc1Cc1nccc2cc(OC)c(OC)cc12 | -5.76% |
| CC(CCc1ccccc1)NC(=O)/C=C/c1ccccc1 (stereo not drawn) | 0.97% |
| CCc1oc2ccccc2c1C(=O)c1cc(Br)c(O)c(Br)c1 | 50.7% (active) |
| CCOC(=O)C1=C(C)NC(C)=C(C(=O)OC)C1c1cccc([N+](=O)[O-])c1 (stereo not drawn) | 3.99% |
| C=CCn1c(SCC(=O)NC2CCCCC2)nc2ccccc2c1=O | -1.42% |

| Compound | inhibition |
| --- | --- |
| COc1ccc(-c2nc(NC(C)=O)sc2-c2ccc(OC)cc2)cc1 | 2.96% |
| CC(=O)N[C@@H](CS)C(=O)O | -2.08% |
| COc1ccc(C(=O)COc2ccc(F)cc2)c(O)c1 | -6.5% |
| COc1cccc2c(=O)c(C/C=C(/C)Cl)c(C)[nH]c12 | -0.4% |
| O=C(c1ccco1)N(CCC(c1ccccc1)c1ccco1)Cc1ccco1 (stereo not drawn) | 58.6% (active) |
| CCOC(=O)C(=Cc1ccccc1OC)C(=O)OCC | 47.9% (active) |
| O=C(O)C1[C@H]2C(=O)N(C3CCCC3)C[C@]23C=C[C@H]1O3 (stereo partly drawn) | -13.3% |
| O=C(Nc1ncc2c(n1)CC(c1ccco1)CC2=O)c1ccco1 (stereo not drawn) | 0.31% |
| O=C(O)CCCCCN1C(=O)C(=O)/C(=C(/O)c2ccccc2)C1c1ccccc1 (stereo not drawn) | -14.1% |
| Cc1oc2c(C)c3oc(=O)c4c(c3cc2c1C)CCCC4 | 1.69% |
| CCc1ccc(/C=C2\Oc3cc(OC(=O)N4CCOCC4)ccc3C2=O)cc1 | 17.7% |
| C[C@]12CC[C@@H]3c4ccc(O)cc4C(=O)C[C@H]3[C@@H]1CC[C@@H]2O | 9.16% |
| COc1c(C)cc(C(=O)C2CCCN(Cc3ccc(Oc4ncccn4)cc3)C2)cc1C (stereo not drawn) | -0.46% |
| COc1ccc(/C=C/C(=O)c2cc3cccc(OC)c3oc2=O)cc1 | 69.5% (active) |
| Cc1ccc(S(=O)(=O)Nc2ccc(S(=O)(=O)Nc3cc(C)nc(C)n3)cc2)cc1 | 4.03% |
| Cc1ccc2c(CC(=O)O)coc2c1 | -6.46% |
| Cc1ccc(N2C(=O)c3ccccc3C2=O)cc1C | -3.44% |
| O=C(CCCN1C(=O)/C(=C\c2cccs2)SC1=S)Nc1ccccn1 | -1.47% |
| Nc1ccc2cn[nH]c2c1 | -10.6% |
| O=C1C2C3C=CC(C4CC34)C2C(=O)N1/N=C/c1ccc(-c2ccc([N+](=O)[O-])cc2)o1 (stereo not drawn) | -2% |
| COc1ccc(C)cc1S(=O)(=O)Nc1ccc(F)cc1 | 0.68% |
| COC(=O)c1ccc(C(=O)OC)c(NC(=O)C(C)C)c1 | -13.5% |
| Cc1ccc2[nH]c3c(=O)n(CCCN4CCN(C)CC4)cnc3c2c1 | -5.12% |
| Nc1cc(-c2ccncc2)c[nH]c1=O | 75.3% (active) |
| CC1(C)c2ccccc2N2CC(=O)N(CC(N)=O)C21C (stereo not drawn) | 4.9% |

| Compound | inhibition |
| --- | --- |
| COC(=O)C1=C(C)NC(C)=C([N+](=O)[O-])C1c1ccccc1C(F)(F)F (stereo not drawn) | -2.75% |
| COc1cccc(/C=C/C(=O)c2c(O)cc(C)oc2=O)c1O | 44.4% |
| COc1cc2c(cc1OC)/C(=C/c1ccc(Cl)cc1)C(=O)OC2 | 33.3% |
| CCOC(=O)C1=C(C)N[C@@]2(O)c3ccccc3C(=O)[C@@]12O | 10.3% |
| COc1ccc(-c2nnc(-c3cc4c(ccc5ccccc54)oc3=O)o2)cc1 | 5.2% |
| O=C(/C=C/c1ccc(Cl)cc1)NCCc1ccccc1 | 1.1% |
| N#C/C(C(N)=O)=c1/ccc2c(c1)N1C3=C(CCCC3)CC3CCCCC31N=2 (stereo not drawn) | 25.4% |
| O=C(/C=C/c1ccco1)N1CCN(c2ccccc2)CC1 | 2.96% |
| COc1ccc(Cc2noc(CN(C)CCN3CCc4ccccc4C3)n2)cc1OC | -5.39% |
| O=C(O)C1Cc2ccccc2CN1S(=O)(=O)c1ccccc1 (stereo not drawn) | 3.15% |
| COc1cccc(OCC(O)CO)c1 (stereo not drawn) | -6.51% |
| CC12CCC(C(=O)N3CCCCC3)([C@H](Br)C1=O)C2(C)C (stereo partly drawn) | -4.77% |
| COc1ccc(C(=O)Oc2ccc3c(C)cc(=O)oc3c2C(C)=O)cc1 | 2.94% |
| COCCOC(=O)C1=C(N)OC2=C(C(=O)CCC2)C1c1cccnc1 (stereo not drawn) | 0.01% |
| CN(C)CCCN1c2ccccc2Sc2ccccc21 | -13% |
| O=C(/C=C/c1ccc2c(c1)OCO2)NCc1ccc(F)cc1 | 1.71% |
| CCOc1cc2c(cc1OCC)C(c1ccccc1)N(c1ccc(C(=O)O)cc1)C(=O)C2 (stereo not drawn) | 5.15% |
| N/C(=N\OC(=O)CCCOc1ccc(Cl)cc1Cl)c1ccccn1 | -4.4% |
| CCCCC/C=C\C[C@H](O)/C=C/c1cccc(C[C@H](O)CCCCO)n1 | 62.8% (active) |
| CC(C)C[C@H](NC(=O)NC(C)C)C(=O)O | -0.17% |
| O=C(NC(=S)Nc1ccc(N2CCN(C(=O)c3ccccc3)CC2)cc1)c1cccs1 | 11.4% |
| CSCCC(NC(=O)/C(=C/c1ccc2c(c1)OCO2)NC(=O)c1cccc([N+](=O)[O-])c1)C(=O)O (stereo not drawn) | 5.37% |
| CC(C)(C)N1NC2(CCCCC2)NC1=S | 6.12% |
